Assay results taken from the supplement of paper PMC8371130.
Counter-ions that a name gives are not always drawn.

These molecules were tested on HL-1 (assay: relative cell viability (CellTiter-Glo) vs DMSO control (% of DMSO control); higher = more viable cells). Conditions: oxygen condition: normoxia 72 h; 5000 nM.
How it was run: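 Plating of HL-1 mouse atrial cardiomyocytes at 1000 cells per well in 384-well plates was done together with compounds at 40, 200, 1000 or 5000 nM in 0.01% DMSO. A day later the cells faced 48 h of 1% O2 and then 24 h of reoxygenation, or matching normoxia. Viability was measured via CellTiter-Glo luminescence and set relative to vehicle-treated control cells.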
Work on `O=C(CCCN1CC=C(n2c(=O)[nH]c3ccccc32)CC1)c1ccc(F)cc1` [Droperidol] yielded a relative cell viability of 106. `Cc1ccc(C)c(OCCCC(C)(C)C(=O)O)c1` [Gemfibrozil] was tested, and the relative cell viability was 106. Molecule `CC(C)[C@H](N)C(=O)OCC(CO)OCn1cnc2c(=O)nc(N)[nH]c21` (some centres undefined) [valganciclovir hydrochloride] has a relative cell viability of 115. `CCCCCN(C)CCC(O)(P(=O)(O)O)P(=O)(O)O` [Ibandronate sodium] was tested, and the relative cell viability was 84.4. With `CN(C)CCC(c1ccccc1)c1ccccn1` (centres undefined) [Pheniramine Maleate] the relative cell viability was 113. `O=C1c2c(O)ccc(O)c2C(=O)c2c(NCCNCCO)ccc(NCCNCCO)c21` [Mitoxantrone Hydrochloride] showed a relative cell viability of 3.38. With `CCN(CC)CCNC(=O)c1c(C)[nH]c(/C=C2\C(=O)Nc3ccc(F)cc32)c1C` [Sunitinib Malate] the relative cell viability was 111. Molecule `CCCc1nn(C)c2c(=O)[nH]c(-c3cc(S(=O)(=O)N4CCN(C)CC4)ccc3OCC)nc12` [Sildenafil citrate] has a relative cell viability of 109. In the case of `CCCCOc1ccc(OCCCN2CCOCC2)cc1` [Pramoxine HCl], the relative cell viability is reported as 119. In the case of `COc1ccc(CN2CCN(C(c3ccc(F)cc3)c3ccc(F)cc3)CC2)c(OC)c1OC` [Lomerizine HCl], the relative cell viability is reported as 108. Work on `COc1ccc(-c2nc3cc(C4=NNC(=O)CC4C)ccc3[nH]2)cc1` (centres undefined) [Pimobendan] yielded a relative cell viability of 111. For `NS(=O)(=O)c1cc2c(cc1Cl)N=C(CSCc1ccccc1)NS2(=O)=O` [Benzthiazide], the relative cell viability was 105. For `CNC[C@@H](O)c1ccc(O)c(O)c1` [L-Adrenaline], the relative cell viability was 95.4. Molecule `CO[C@H]1C(=O)[C@]2(C)[C@@H](OC)C[C@H]3OC[C@@]3(OC(C)=O)[C@H]2[C@H](OC(=O)c2ccccc2)[C@]2(O)C[C@H](OC(=O)[C@H](O)[C@@H](NC(=O)OC(C)(C)C)c3ccccc3)C(C)=C1C2(C)C` [Cabazitaxel] has a relative cell viability of 29.7. With `OCC(CO)N[C@H]1C[C@](O)(CO)[C@@H](O)[C@H](O)[C@H]1O` [Voglibose] the relative cell viability was 115. Work on `COc1ccc2c(c1OC)C(=O)O[C@@H]2[C@H]1c2c(cc3c(c2OC)OCO3)CCN1C` [Noscapine HCl] yielded a relative cell viability of 109. For `CCOC(=O)[C@H](CCc1ccccc1)N[C@H]1CS[C@H](c2cccs2)CN(CC(=O)O)C1=O` [Temocapril HCl], the relative cell viability was 110. In the case of `C#C[C@]1(O)CC[C@H]2[C@@H]3CCc4cc(O)ccc4[C@H]3CC[C@@]21C` [Ethinyl Estradiol], the relative cell viability is reported as 110. `CNNCc1ccc(C(=O)NC(C)C)cc1` [Procarbazine HCl] was tested, and the relative cell viability was 113. Work on `O=C1O[C@H]([C@@H](O)CO)C([O-])=C1O.[Na+]` [Sodium ascorbate] yielded a relative cell viability of 114. With `CCOc1ccc2nc(S(N)(=O)=O)sc2c1` [Ethoxzolamide] the relative cell viability was 108. For `CC(CCc1ccc(O)cc1)NCC(O)c1ccc(O)cc1` (centres undefined) [Ractopamine HCl], the relative cell viability was 106. Work on `CCN[C@H]1CN(CCCOC)S(=O)(=O)c2sc(S(N)(=O)=O)cc21` [Brinzolamide] yielded a relative cell viability of 3.09. `COC(=O)CCc1ccc(OCC(O)CNC(C)C)cc1` (centres undefined) [Esmolol HCl] gave a relative cell viability of 112. Work on `CNC1CCCN(c2c(F)cc3c(=O)c(C(=O)O)cn(C4CC4)c3c2OC)C1` (centres undefined) [Balofloxacin] yielded a relative cell viability of 107. `C[C@H](N[C@@H](CCc1ccccc1)C(=O)O)C(=O)N1CCC[C@H]1C(=O)O` [Enalaprilat dihydrate] gave a relative cell viability of 109. `O=S(=O)(O)CCS` [Mesna] gave a relative cell viability of 123. `Cl.N=C(N)NCCC[C@H](N)C(=O)O` [L-Arginine HCl] showed a relative cell viability of 107. Work on `O=C1CCc2cc(OCCCCc3nnnn3C3CCCCC3)ccc2N1` [Cilostazol] yielded a relative cell viability of 109. Work on `CCCC(CCC)C(=O)O[C@H]1C[C@H]2CC[C@@H](C1)[N+]2(C)C` [Anisotropine Methylbromide] yielded a relative cell viability of 109. With `CCCc1nc(C(C)(C)O)c(C(=O)OCc2oc(=O)oc2C)n1Cc1ccc(-c2ccccc2-c2nnn[nH]2)cc1` [Olmesartan medoxomil] the relative cell viability was 95.7. In the case of `CN1CCOC(c2ccccc2)c2ccccc2C1` (centres undefined) [Nefopam HCl], the relative cell viability is reported as 68.8. Molecule `CCOC(=O)c1ccc(OC(=O)CCCCCNC(=N)N)cc1` [Gabexate mesylate] has a relative cell viability of 110. `NCCS` [Cysteamine HCl] gave a relative cell viability of 111. Molecule `CC(C)C[C@H](NC(=O)[C@@H](O)[C@H](N)Cc1ccccc1)C(=O)O` [Ubenimex] has a relative cell viability of 108. `CC1CCc2cc(F)cc3c(=O)c(C(=O)O)cn1c23` (centres undefined) [Flumequine] gave a relative cell viability of 98.2. `COC(=O)C1=C(C)NC(C)=C(C(=O)OC(C)C)C1c1cccc2nonc12` (centres undefined) [Isradipine] showed a relative cell viability of 110. With `CC1(C)Cc2c(-c3ccccc3)c(-c3ccc(Cl)cc3)c(CC(=O)O)n2C1` [Licofelone] the relative cell viability was 108. `C#C[C@]1(O)CC[C@H]2[C@@H]3CCc4cc(OC)ccc4[C@H]3CC[C@@]21C` [Mestranol] showed a relative cell viability of 85.7.
